This excerpt belongs to a sample that is enriched for hits.
Shiga toxin inh: A qHTS for Small Molecule Inhibitors of Shiga Toxin | Vero cells, Shiga toxin protein synthesis inhibition reporter | inhibition, % at 38.7 µM | 9.2% of 290,000 active; in the data active means inhibition mostly above about 28%, no sharp cut-off; inactive means mostly below about 43%; further: 0% is about no effect
FBPA Giardia inh: qHTS Assay for Inhibitors of Fructose-1,6-bisphosphate Aldolase from Giardia Lamblia; A8B2U2; purified Giardia FBPA; 0.71% of 290,000 active; Potency, µM (doses to about 59.6 µM), inactives show top-dose activity, negative = inhibition, hits mostly inhibitors; further: potency means the concentration at half of the fitted maximal effect; on the % scale 0 is the no-effect control and ±100 the full control effect; nearly all actives have a fitted effect of over 55% in size
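40 nM FBPA preincubated 10 min at RT with compound (up to 57.5 uM final), then substrate plus GAPDH/TPI/NAD/arsenate coupling and diaphorase/resazurin added. Fluorescence read after 20 min at RT, 525/598 nm.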
RE007 growth inh: qHTS Assay for Inhibitors of the HIV-1 protein Vpr; Potency, µM (doses to about 92.2 µM), inactives show top-dose activity change, negative = less growth, most hits filed as inhibitors; AID 651644, 2012; S. pombe RE007 Vpr strain, BacTiter-Glo ATP luminescence, 24 h; 0.21% of 360,000 active; active means well fitted falling curve with a large enough effect; inconclusive means small, poorly fitted or top-dose-only effect; inactive means no such curve, though single readings can be large or run the other way; further: potency means the concentration at half of the fitted maximal effect; on the % scale 0 is the no-effect control and ±100 the full control effect; nearly all actives have a fitted effect of over 50% in size
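Fission yeast RE007 carrying one integrated HIV-1 vpr copy, seeded at OD 0.01 in PMG+AL medium with 23 nL pinned compound. Grown 24 h at 30 degrees; viability read by BacTiter-Glo luminescence after 5 min.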
Cycloheximide cs: Cycloheximide Counterscreen for Small Molecule Inhibitors of Shiga Toxin; max response, %; 12% of 300,000 active; cell reporter, cycloheximide protein synthesis inhibition counterscreen; in the data active means max response mostly above about 13%, no sharp cut-off; inactive means mostly below about 14%; further: read at 38.3 µM for the half of the compounds with a filed dose; 0% is about no effect
LmPK inhibitor: qHTS Assay for Inhibitors of Leishmania Mexicana Pyruvate Kinase (LmPK); Q27686; purified LmPK, Kinase-Glo ATP luminescence, 1 h; Potency, µM (highest dose often 57.5 µM), without a hit: at the top dose activity change, negative = inhibition, usual class: inhibitors; 0.37% of 290,000 active; AID 1721, 2009; further: potency means the concentration at half of the fitted maximal effect; on the % scale 0 is the no-effect control and ±100 the full control effect
Target sequence (Q27686 whole entry, looked up): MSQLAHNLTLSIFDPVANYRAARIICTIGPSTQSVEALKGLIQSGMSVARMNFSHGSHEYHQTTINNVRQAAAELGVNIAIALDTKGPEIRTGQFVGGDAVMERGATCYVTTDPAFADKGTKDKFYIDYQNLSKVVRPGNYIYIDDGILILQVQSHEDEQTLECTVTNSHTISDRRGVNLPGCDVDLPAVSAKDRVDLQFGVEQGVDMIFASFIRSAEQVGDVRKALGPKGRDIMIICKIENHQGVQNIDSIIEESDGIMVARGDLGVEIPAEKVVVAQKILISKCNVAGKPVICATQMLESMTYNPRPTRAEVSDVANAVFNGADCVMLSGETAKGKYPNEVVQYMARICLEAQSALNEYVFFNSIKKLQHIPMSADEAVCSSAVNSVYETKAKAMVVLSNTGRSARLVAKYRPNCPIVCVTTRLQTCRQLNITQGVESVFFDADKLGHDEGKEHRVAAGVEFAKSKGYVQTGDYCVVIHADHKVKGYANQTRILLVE
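Pyruvate kinase activity monitored as ATP production (luciferase luminescence). Conditions: 0.1 nM enzyme, 0.5 mM PEP, 0.1 mM ADP, 1 h, RT; normalized against uninhibited and no-enzyme wells.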
TbPYK inhibitor: qHTS of Trypanosoma Brucei Inhibitors | 0.12% of 410,000 active | pyruvate kinase (Trypanosoma brucei), Q57TT1 | AID 624173, 2012 | Potency, µM (top dose mostly 76.8 µM), inactives show at the highest dose activity, negative = inhibition, hits mostly inhibitors | TbPYK enzyme, Kinase-Glo Plus ATP luminescence, 45 min; further: potency means the concentration at half of the fitted maximal effect; on the % scale 0 is the no-effect control and ±100 the full control effect; nearly all actives have a fitted effect of over 50% in size
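Quantitative HTS: titrated library compounds versus trypanosomal pyruvate kinase in TEA buffer (pH 7.2) containing KCl, MgCl2, BSA and Tween-20. Reactions were initiated with ADP, 130 uM final. Kinase-Glo Plus luminescence was read after 45 min at RT.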
* = called active by the depositor; ? = inconclusive; nt = no result shown; + = active, no number; ! = not confirmed by another sample; [ ] = remark or other dose. Unless noted, the call rests on the fitted dose curve; in most records, active means well fitted curve in the direction sought with a large enough effect; inconclusive means small, poorly fitted or top-dose-only effect, or another doubt; inactive means no such curve, though single readings can be large; an effect the other way counts as inactive or inconclusive.

SMILES	Shiga toxin inh	FBPA Giardia inh	RE007 growth inh	Cycloheximide cs	LmPK inhibitor	TbPYK inhibitor
CC(C)CC(=O)N1CCN(c2ccc(NC(=O)c3ccco3)cc2)CC1	1.7	nt	6.9%	-1.3	3.4%	24.2%
C=C1C(=O)O[C@H]2C[C@@H](C)[C@@H]3C=CC(=O)[C@@]3(C)C[C@H]12	46.7*	2.9%	-17.7%	40.2*	0.2%	-1.0%
O=C1c2ccccc2S(=O)(=O)N1CC1CC(c2ccccc2Cl)=NO1 (configuration not stated)	+	0.7%	?	85.9*	-5.9%	-2.0%
Cc1c(C(=O)OCC(=O)N(C)CC(=O)Nc2ccc(F)cc2)oc2ccccc12	nt	nt	-9.4%	nt	nt	1.9%
CSCC[C@H](NC(=O)[C@H](CC(C)C)NC(=O)[C@H](CO)NC(=O)[C@H](CCC(=O)O)NC(=O)[C@H](CC(C)C)NC(=O)[C@H](Cc1ccc(O)cc1)NC(=O)[C@H](CCCCN)NC(=O)[C@H](CCCCN)NC(=O)[C@H](C)NC(=O)[C@H](CO)NC(=O)[C@H](CC(C)C)NC(=O)[C@H](CCC(N)=O)NC(=O)CNC(=O)[C@H](CC(C)C)NC(=O)[C@H](CC(C)C)NC(=O)[C@H](CCCCN)NC(=O)[C@H](CO)NC(=O)[C@H](Cc1ccccc1)NC(=O)[C@H](CC(=O)O)NC(=O)[C@H](CO)NC(=O)[C@@H](NC(=O)[C@H](Cc1ccccc1)NC(=O)[C@@H](NC(=O)CNC(=O)[C@H](CC(=O)O)NC(=O)[C@H](C)NC(=O)[C@@H](N)Cc1cnc[nH]1)C(C)C)[C@@H](C)O)C(N)=O	-5.2	4.3%	nt	-7.8	nt	nt
O=c1c2ccccc2nc(/C=C/c2c[nH]c3ccccc23)n1CCO	64.6*	-8.2%	-7.9%	37.8*	3.4%	8.6%
O=C(Nc1cccc(Cl)c1)c1csc(-c2ccccc2)n1	97.8	?	-20.6%	43.0*	1.9%	2.5%
O=C(Nc1cccc(Cl)c1)c1cnc[nH]1	74.7*	13.2%	3.5%	54.5*	-1.7%	3.9%
CCC(=O)N1CCc2cc(S(=O)(=O)NC(CC(C)C)C(=O)Nc3cc(C)ccc3OC)ccc21 (configuration not stated)	nt	nt	nt	nt	nt	-0.2%
COc1ccc(-c2nc3ccc(NS(=O)(=O)c4ccc(C)cc4)cc3o2)cc1	nt	nt	nt	nt	nt	5.6%
O=Cc1cn(Cc2ccc(Br)cc2)c2ccccc12	3.3	-2.4%	18.5%	0.4	1.0%	-0.2%
COC(=O)c1ccccc1NC(=S)NC(=O)COc1ccccc1Cl	-7.3	-2.1%	-8.2%	-2.9	-1.5%	0.6%
COc1ccc(-n2cnc3cc(NCc4cccs4)ccc32)cc1	99.6*	-20.5%	?	50.9*	3.7%	-18.2%
COc1cccc(CN2CCC(n3nccc3NC(=O)CCOc3ccccc3)CC2)c1	-7.6	nt	9.0%	-2.1	4.8%	-0.3%
Cc1ccc(NC(=O)CN(C)C(=O)/C=C/c2cccs2)cc1	-2.5	-3.3%	-1.6%	9.6*	4.2%	1.7%
C(=N\Nc1nc2ccccc2[nH]1)/c1cccs1	123.6*	-1.9%	6.6%	69.1*	14.1µM*	-4.7%
CCC1C(=O)N=C(SCC(=O)NC2CCCCC2)NC1=O (configuration not stated)	8.7	0.7%	-2.8%	7.2	1.9%	3.3%
O=S(=O)(Nc1ccc(-c2nc3cccnc3s2)cc1)c1ccccc1F	91.8*	2.4%	5.0%	49.8*	-5.4%	-6.1%
COC(=O)[C@H]1C[C@H](OC(=O)NCc2ccco2)[C@@]2(O)CN(S(=O)(=O)c3ccc(C)cc3)CC2[C@H]1C(=O)OC (some centres not stated)	nt	nt	-11.6%	nt	nt	-9.5%
O=S(=O)(c1ccccc1)n1ccc(-c2cnc(-c3ccccc3)s2)n1	31.4	-7.9%	4.6%	10.5*	-0.9%	5.1%
CS(=O)(=O)N1N=C(c2cccs2)CC1c1ccc(Cl)o1 (configuration not stated)	65.5*	5.5%	13.9%	36.5*	-10.8%	5.2%
Cn1c(CC(=O)Nc2ccccc2F)nnc1SCC(=O)N1CCOCC1	41.8	nt	1.4%	29.9*	-6.0%	1.0%
O=[N+]([O-])C1C(c2ccccc2)=NOC1c1ccccc1O (configuration not stated)	24.6*	10.9%	-7.6%	23.8*	-3.6%	2.2%
Cc1cc(C)c(C(=O)NC2CCCc3c2cnn3-c2ccc(C)c(C)c2)c(=O)[nH]1 (configuration not stated)	25.5	nt	1.2%	27.0*	0.4%	1.3%
COc1cc(CNn2c(C)n[nH]c2=S)cc(Cl)c1OCC(=O)NC(C)(C)C	21.3	8.8%	0.8%	11.4*	-3.4%	?
SMILES	Shiga toxin inh	FBPA Giardia inh	RE007 growth inh	Cycloheximide cs	LmPK inhibitor	TbPYK inhibitor
COc1cc(SC)ccc1C(=O)NCCOc1ccc(Cl)cc1	-9.2	0.2%	-1.8%	-3.3	-0.1%	0.9%
O=C(Nc1ccc2oc(-c3ccccc3)nc2c1)C1CCCO1 (configuration not stated)	66.5*	-0.8%	-20.9%	45.3*	-17.5%	-2.9%
COc1ccc(C(=O)Nc2nnc(-c3ccco3)s2)cc1	71.8*	1.2%	2.7%	36.7*	?	-5.4%
CCn1cc(C2=NC(CC(C)C)CO2)c2ccccc21 (configuration not stated)	51.1	-4.3%	-7.5%	22.2*	-2.1%	5.3%
Clc1ccccc1-c1nnc(-c2cccs2)o1	89.2*	5.6%	?	40.7*	3.5%	-1.3%
C=C1C(=O)OC2CC(C)C3C=CC(=O)C3(C)C(O)C12 (configuration not stated)	nt	nt	-4.6%	nt	nt	-11.6%
COc1ccc2nc(NC(=O)c3ccccc3C(=O)O)sc2c1	-4.1	4.9%	3.4%	8.8	-1.7%	-7.5%
CC(C)C(=O)N1CCN(c2ccccc2NC(=O)c2ccc([N+](=O)[O-])o2)CC1	49.7*	7.8%	-4.5%	26.7*	2.7%	-5.5%
CCOC(=O)c1c(C)[nH]c(N=Nc2ccc(C)cc2C)c1C	182.6*	-21.3%	-2.7%	36.6*	1.0%	2.4%
FC(F)(F)c1nnc2c(Sc3ccccn3)nc3ccccc3n12	111.1*	6.1%	-4.1%	22.5*	2.9%	-11.5%
COc1ccc(C(=O)Nc2ccc(-c3nnn(CC(=O)NCc4ccco4)n3)cc2)cc1	-5.4	1.9%	-2.3%	-3.0	-7.2%	1.1%
COc1ccccc1C(=O)Nc1ccc(-c2nnn(CC(=O)N3CCN(C(=O)c4ccco4)CC3)n2)cc1	28.6	14.0%	2.5%	28.4*	4.0%	1.2%
COc1cccc(-n2cnc3sc(-c4ccccc4)cc3c2=O)c1	nt	nt	19.3%	nt	nt	-5.7%
CC(=O)Nc1ccccc1-c1nc2ccccc2n(Cc2cccc(Br)c2)c1=O	nt	nt	nt	nt	nt	-4.6%
Cc1ccc(C(=O)COC(=O)CN2C(=O)C3C4CCC(C4)C3C2=O)cc1[N+](=O)[O-] (configuration not stated)	-1.2	-0.8%	0.8%	0.9	-0.6%	1.3%
O=C(NCc1ccccc1)c1noc2c1CCCC2	34.1	5.6%	15.8µM*	44.5*	-10.8%	-3.6%
C/C(=N/NC(=O)c1cccnc1)C1=C(O)CC(C)(C)CC1=O	-15.5	1.5%	17.9%	-6.2	-5.6%	-4.4%
NC(=O)Cc1ccc(C(=O)c2ccc(F)cc2)s1	19.8	-2.5%	8.5%	25.4*	0.5%	-4.7%
Cn1cc2cccc([N+](=O)[O-])c2n1	-6.7	-4.6%	-4.5%	-6.4	1.9%	1.0%
Cc1cc(C(=O)Cn2ncc(Cl)c(Cl)c2=O)c(C)n1CC(F)(F)F	22.0	-2.3%	-4.2%	23.5*	2.0%	-6.8%
Cc1ccc2nc(NC(=O)/C=C/c3ccc4c(c3)OCO4)sc2c1	10.1	-3.3%	2.2%	3.1	4.3%	-2.3%
Cc1cc2c(nc1C)CCCN2C[C@H](O)CN1CCCc2nc(-c3ccc(Br)cc3)ccc21	nt	-7.2%[12.9 µM]	nt	nt	nt	nt

Screens (PubChem)
